This is a sample that favours compounds with a hit; in the whole collection about 0.4% have one here.
GAA glycogen mod = inhibitors or activators of human alpha-glucosidase glycogen cleavage. P10253. recombinant GAA, glycogen substrate, Amplex Red glucose oxidase fluorescence. Potency, µM (series often up to 76.4 µM), inactives show at the highest dose activity change, negative = inhibition, hits mostly inhibitors. 300,000 compounds, 0.38% hits;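 also: potency is read from the fitted curve at half-maximal effect; 0% = full enzyme reaction and -100% = no-enzyme basal signal; the screen sought inhibitors and activators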
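Recombinant enzyme (4 nM final) with compounds titrated up to 77 uM and bovine liver glycogen (30 ug) in citrate pH 5.0, 0.01% Tween-20, 37 C 40 min. Released glucose detected by Amplex Red/glucose oxidase (Ex 573/Em 610); AC50 from Hill fits.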
GAA inh = inhibitors of human lysosomal alpha-glucosidase; P10253; purified human GAA, 4-MU-alpha-glucoside fluorescence; Potency, µM (series often up to 76.9 µM), inactives show top-dose activity change, negative = inhibition, most hits filed as inhibitors; 200,000 compounds, 0.005% hits; AID 1466;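 also: potency is read from the fitted curve at half-maximal effect; plate controls were uninhibited enzyme wells for no effect and no-enzyme background for full effect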
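Human alpha-glucosidase, 4 nM, pre-mixed with test compounds before 400 uM 4-methylumbelliferyl substrate; 20 min room temperature at pH 5.0. Fluorescence read after pH 10 stop; AC50 values from Hill-equation fits.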
GLA spleen mod = inhibitors or activators of human alpha-galactosidase in spleen homogenate. 240,000 compounds, 0.008% hits. P06280. AID 2107. Potency, µM (top dose mostly 80 µM), for the others: top-dose activity change, negative = inhibition, hits mostly inhibitors. human spleen homogenate, 4MU-alpha-Gal fluorescence, 40 min;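 also: potency is read from the fitted curve at half-maximal effect; 0% = enzyme with vehicle and -100% = no enzyme basal signal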
Target sequence (P06280 32-429 limits assumed): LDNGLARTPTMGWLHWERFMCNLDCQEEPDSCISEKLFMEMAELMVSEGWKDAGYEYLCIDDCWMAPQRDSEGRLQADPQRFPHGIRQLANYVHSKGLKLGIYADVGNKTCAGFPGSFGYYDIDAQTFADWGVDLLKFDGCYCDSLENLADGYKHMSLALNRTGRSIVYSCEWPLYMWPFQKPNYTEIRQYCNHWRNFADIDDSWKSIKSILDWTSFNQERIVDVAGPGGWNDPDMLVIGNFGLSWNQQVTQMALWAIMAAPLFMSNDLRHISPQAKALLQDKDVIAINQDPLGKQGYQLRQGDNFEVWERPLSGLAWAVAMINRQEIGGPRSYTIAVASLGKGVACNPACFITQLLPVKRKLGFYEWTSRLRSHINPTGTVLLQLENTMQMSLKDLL
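Fluorogenic readout (Ex 365/Em 440 nm) of 4-methylumbelliferone released from 1 mM 4-MU-alpha-galactoside by spleen homogenate, 40 min at 37C, pH 5.0. Data normalized to no-enzyme and enzyme controls; Hill-equation AC50 from compound titrations.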
aGlu spleen mod = inhibits or activates alpha-glucosidase in human spleen homogenate; P10253; human spleen homogenate, 4-MU-alpha-glucoside fluorescence; Potency, µM (highest dose often 79.9 µM), for the others: top-dose activity change, negative = inhibition, usual class: inhibitors; 240,000 compounds, 0.006% hits; AID 2112;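 also: potency is read from the fitted curve at half-maximal effect; 0% = enzyme with vehicle and -100% = no enzyme basal signal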
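AC50 values come from Hill-equation fits of concentration-response data, normalized to no-enzyme and full-activity controls. Enzyme source: 1 ug human spleen homogenate; 1 mM fluorogenic 4-MU glucoside, pH 5.0 citrate buffer, 37 C, 40 min.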
GLA inh pH 4.5 = alpha-galactosidase A (human) inhibition, pH 4.5; P06280; purified enzyme, 4-MU-alpha-Gal fluorescence, pH 4.5; activity change, negative = inhibition, % at 105 µM; 230,000 tested, under 10 active;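 also: 0% = full activity with enzyme and -100% = basal without enzyme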
An asterisk follows results filed as active; [ ] = dose if it differs, or a comment. Calls follow the shape of the dose curve; as a rule, active = well fitted curve in the direction sought with a large enough effect; inconclusive = small, poorly fitted or top-dose-only effect, or another doubt; inactive = no such curve, though single readings can be large; an effect the other way counts as inactive or inconclusive.

`CCOC(=O)C1CCCN(c2nc3ccccc3nc2C(C#N)C(=O)OCC)C1` (stereo not given) gave GAA glycogen mod -2%, GAA inh 0%, GLA spleen mod -8%, aGlu spleen mod -3% and GLA inh pH 4.5 1.
`Nc1ccc(Nc2ccccc2)c(Cl)c1` gave GAA glycogen mod 35µM*, GAA inh 0%, GLA spleen mod -3%, aGlu spleen mod -5% and GLA inh pH 4.5 -3.
For O=C(N/N=C/c1ccncc1)c1cccc(N/N=C/c2ccncc2)c1 the results were GAA glycogen mod -3%, GAA inh 0%, GLA spleen mod -9%, aGlu spleen mod -2% and GLA inh pH 4.5 -5.
CCOc1ccc(NC(=O)N(CCCN2CCOCC2)Cc2cccnc2)cc1 was read as GAA glycogen mod 13%, GAA inh -10%, GLA spleen mod -8%, aGlu spleen mod -1% and GLA inh pH 4.5 -3.
Screening CN(C)c1ccc(-c2nc3ccccn3c2Nc2ccc3c(c2)OCCO3)cc1 returned GAA glycogen mod 18µM*.
`C/C(=N\NC(=O)c1ccccc1F)c1ccc2c(c1)Nc1ccccc1S2` gave GAA glycogen mod 25µM*, GAA inh 0%, GLA spleen mod 5%, aGlu spleen mod -2% and GLA inh pH 4.5 1.
Screening O=C(O)c1ccc(/C=N/n2cc(-c3ccccc3)[nH]c2=S)cc1 returned GAA glycogen mod 28µM*, GLA spleen mod 10%, aGlu spleen mod -1% and GLA inh pH 4.5 1.
`OCCN1CCN(c2ncnc3sc4c(c23)CCCC4)CC1` gave GAA glycogen mod -12%[76.3 µM].
For O=C1NN(c2ccc(Br)cc2)C(=O)/C1=C\c1ccc(O)cc1O the results were GAA glycogen mod 8.9µM*.
For CC(=O)N1CCN(c2ccc(NCc3ccc4c(c3)OCO4)cc2)CC1 the results were GAA glycogen mod 22µM*, GAA inh 8%, GLA spleen mod -9%, aGlu spleen mod -7% and GLA inh pH 4.5 6.
Screening COc1ccc(/C=N/Nc2nonc2N)c(OC)c1 returned GAA glycogen mod 35µM*, GAA inh -2%, GLA spleen mod -11%, aGlu spleen mod 3% and GLA inh pH 4.5 -2.
For O=C(CN1C(=O)c2ccccc2S1(=O)=O)c1ccc(O)c(O)c1 the results were GAA glycogen mod 14µM*, GLA spleen mod -2%, aGlu spleen mod 0% and GLA inh pH 4.5 3.
Screening Clc1ccccc1-c1nc(NCc2cccs2)c2ccccc2n1 returned GLA spleen mod 1% and aGlu spleen mod 4%.
For CC(C)(C)c1ccc(O)c(N)c1 the results were GAA glycogen mod inconclusive, GAA inh -2%, GLA spleen mod -3%, aGlu spleen mod -5% and GLA inh pH 4.5 0.
Nc1ccc(O)c2c(=O)cc(-c3ccccc3Cl)oc12 was read as GAA glycogen mod 14µM*, GAA inh -9%[15.4 µM], GLA spleen mod 0%[119 µM], aGlu spleen mod 9%[119 µM] and GLA inh pH 4.5 -1.
CC(=O)Nc1nc(C)c(-c2csc(Nc3ccc(O)cc3)n2)s1 was read as GAA glycogen mod 25µM*, GAA inh 0%, GLA spleen mod 1%, aGlu spleen mod 2% and GLA inh pH 4.5 0.
`Nc1nc(C2CC2)c(Sc2sc(N)nc2C2CC2)s1` gave GAA glycogen mod 6.3µM*, GAA inh 5%, GLA spleen mod 0%, aGlu spleen mod 2% and GLA inh pH 4.5 -4.
`O=C(CSc1ncc(C(F)(F)F)cc1Cl)N1CCN(S(=O)(=O)c2ccc(Cl)cc2)CC1` gave GAA glycogen mod -6%, GAA inh inconclusive, GLA spleen mod 11%, aGlu spleen mod -10% and GLA inh pH 4.5 -1.
For COc1ccc(NC(=O)C2CCN(c3nc(-c4ccc(OC)c(OC)c4)no3)CC2)cc1Cl the results were GAA glycogen mod 8%[76.3 µM].
O=C1CCCC2=C1Sc1ccccc1N2 was read as GAA glycogen mod 7.1µM*, GLA spleen mod 4%, aGlu spleen mod 8% and GLA inh pH 4.5 3.
Screening O=S(=O)(c1ccc(Cl)c(Cl)c1)c1snnc1-c1ccccc1 returned GAA glycogen mod -3%, GAA inh 1%, GLA spleen mod -6%, aGlu spleen mod -8% and GLA inh pH 4.5 -14.
Cc1cc(C)c2c(-n3cccc3)c(C(=O)NNS(=O)(=O)c3ccc(Cl)cc3)sc2n1 was read as GAA glycogen mod 20µM*, GAA inh -16%, GLA spleen mod 7%, aGlu spleen mod -5% and GLA inh pH 4.5 4.
`CCC(C(=O)OC)n1cnc2c(cnn2-c2ccc(F)cc2)c1=O` (stereo not given) gave GAA glycogen mod 2%[76.3 µM].
CCOc1ccccc1/C=N/Nc1ccc(Cl)nn1 was read as GAA glycogen mod 4%.
O=C1c2ccccc2C(=O)N1Cc1cc(Cl)c(O)c([N+](=O)[O-])c1 was read as GAA glycogen mod 0%.
`CCN(CC)c1cc(Cl)c2nonc2c1N` gave GAA glycogen mod inconclusive, GLA spleen mod 7%, aGlu spleen mod -2% and GLA inh pH 4.5 -10.
Screening Cc1[nH]n(C(C)(C)C)c(=O)c1Sc1ccccc1 returned GAA glycogen mod 16µM*, GAA inh 1%, GLA spleen mod 4%, aGlu spleen mod -1% and GLA inh pH 4.5 9.
Screening CC(Cc1ccc(O)c(O)c1)C(C)Cc1ccc(O)c(O)c1 (stereo not given) returned GLA spleen mod -9%, aGlu spleen mod -1% and GLA inh pH 4.5 -5.
C/C(=N\NC(=O)c1ccc(O)cc1)c1ccc2c(c1)Nc1ccccc1S2 was read as GAA glycogen mod inconclusive, GAA inh -9%, GLA spleen mod -17%, aGlu spleen mod -12% and GLA inh pH 4.5 -7.
For CN(C)c1ccc(N/C=C/C(=O)C(C)(C)C)cc1 the results were GAA glycogen mod inconclusive, GAA inh -3%, GLA spleen mod -1%, aGlu spleen mod -2% and GLA inh pH 4.5 4.
For CC1(C)OC(=O)C(=NNc2ccc(O)cc2)C(=O)O1 the results were GAA glycogen mod 11µM*, GAA inh -3%, GLA spleen mod -7%, aGlu spleen mod -12% and GLA inh pH 4.5 2.
Screening CCOc1ccc(S(=O)(=O)Nc2ccccc2SC)cc1 returned GAA glycogen mod 1%, GAA inh -6%, GLA spleen mod -7%, aGlu spleen mod -6% and GLA inh pH 4.5 -5.
